Molecules are shown by their SMILES. “And” between values parts separate entries of the source, which are not always exact repeats. Equal values may be shown once. Some structures have more than one record in an assay (separate samples or runs), and their calls can disagree. The source made the active and inactive calls. How the source made its calls: active means hit-call score of the fitted dose curve at least 0.9, where 1 is the maximum; inactive means score below 0.9.

The assay can be described thus: BSK_4H_Eotaxin3: BioMAP Diversity Plus: 4H Assay for Eotaxin 3 Biomarker Activity (AID 2283000).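 On outcome: CCL26 protein level quantified by ELISA in parallel with SRB cytotoxicity check.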 The note with it: primary human endothelial cells (HUVEC); actives raise or lower the signal. In a few lines:
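Eotaxin-3 (CCL26) levels were measured by ELISA in HUVEC primary cultures 24 h post-dosing. Gain or loss of signal was fitted in both directions, with DMSO serving as baseline and negative control.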
Regarding `C#CCC1=C(C)C(OC(=O)C2C(C=C(C)C)C2(C)C)CC1=O` (stereo unspecified), the outcome was inactive.

As usually defined, the AC50 is the concentration at which the activity in the assay is half-maximal. As for `N#CSCSC#N`, the AC50 is 6.94 µM (active).

Take `CN(C)NC(=O)CCC(=O)O`: the result was inactive.

In the case of `CCOC(=O)COc1cc(-c2nn(C)c(OC(F)F)c2Cl)c(F)cc1Cl`, the result was inactive.

Consider `Cc1nn(-c2cc(NS(C)(=O)=O)c(Cl)cc2Cl)c(=O)n1C(F)F`, for which the result was inactive.

For `CCCOCC(=Nc1ccc(Cl)cc1C(F)(F)F)n1ccnc1`, the AC50 was 34.4 µM (active).

Regarding `CN1COCN(Cc2cnc(Cl)s2)C1=N[N+](=O)[O-]`, the result was inactive.

As to `CCCCOC(=O)c1ccccc1C(=O)O`, the result was inactive.

Take `CCNc1nc(Cl)nc(NC(C)(C)C#N)n1`: the result was inactive.

With `Nc1nc(N)nc(NC2CC2)n1`, the outcome was inactive.

Take `CON=C(C(=O)OC)c1ccccc1CON=C(C)c1cccc(C(F)(F)F)c1`: the AC50 is 2.78 µM (active).

With `CCCCN(CC)c1c([N+](=O)[O-])cc(C(F)(F)F)cc1[N+](=O)[O-]`, the result was inactive.

Regarding `CSc1nc(NC(C)C)nc(NC(C)C)n1`, the outcome was inactive.

For the molecule `Cc1cc(C2CC2)nc(Nc2ccccc2)n1`, the AC50 was 9.49 µM (active).

Turning to `O=[N+]([O-])c1cc(C(F)(F)F)c(Cl)c([N+](=O)[O-])c1Nc1ncc(C(F)(F)F)cc1Cl`, the AC50 was 1.39 µM (active) and 3.07 µM (active).

Take `CCC(=O)Nc1ccc(Cl)c(Cl)c1`: the result was inactive.

For `COP(=O)(OC)C(O)C(Cl)(Cl)Cl` (stereo unspecified), the outcome was inactive.

On to `CC(C1CC1)C(O)(Cn1cncn1)c1ccc(Cl)cc1` (stereo unspecified), for which the result was inactive.

Consider `CN(C)C(=O)Nc1cccc(C(F)(F)F)c1`, for which the outcome was inactive.

For the molecule `CC(Oc1cccc(Cl)c1)C(=O)O` (stereo unspecified), the outcome was inactive.

Consider `CC(C)N(C(=O)SCC(Cl)=C(Cl)Cl)C(C)C`, for which the AC50 is 32 µM (active).

With `CNC(=O)Oc1cccc2c1OC(C)(C)O2`, the AC50 is 20 µM (active).

Turning to `CCCCSP(=O)(SCCCC)SCCCC`, the result was inactive.

As for `CCOP(=S)(OCC)SCCSCC`, the result was inactive.

For `C=C(C)[C@H]1Cc2c(ccc3c2O[C@@H]2COc4cc(OC)c(OC)cc4[C@@H]2C3=O)O1`, the AC50 is 20 µM (active).

With `CCCSP(=O)(OCC)Oc1ccc(Br)cc1Cl` (stereo unspecified), the result was inactive.

Regarding `CCOP(=S)(OCC)Oc1ccc2c(C)c(Cl)c(=O)oc2c1`, the result was inactive.

Regarding `CN(C)[C@@H]1C(=O)C(C(N)=O)=C(O)[C@@]2(O)C(=O)C3=C(O)c4c(O)cccc4[C@@](C)(O)[C@H]3[C@H](O)[C@@H]12`, the AC50 was 33 µM (active) and the result was inactive.

For the molecule `C[Si](Cn1cncn1)(c1ccc(F)cc1)c1ccc(F)cc1`, the outcome was inactive.

On to `CNC(=O)ON=C(C)SC`, for which the result was inactive.

For `CCOC(=O)CC(SP(=O)(OC)OC)C(=O)OCC` (stereo unspecified), the result was inactive.

On to `CCCCOC(=O)[C@@H](C)Oc1ccc(Oc2ccc(C#N)cc2F)cc1`, for which the outcome was inactive.

Turning to `COc1ccc(C(=CC(=O)N2CCOCC2)c2ccc(Cl)cc2)cc1OC`, the outcome was inactive.

`CNC(=O)ON=C(SC)C(=O)N(C)C`: the outcome was inactive.

In the case of `O=C(O)c1cc(Oc2ccc(C(F)(F)F)cc2Cl)ccc1[N+](=O)[O-]`, the result was inactive.

(Values after PubChem BioAssay (EPA / NIEHS).)
